By inhibition is commonly meant the drop in the measured response relative to a control, in per cent.

The text below walks through data of PubChem BioAssay AID485344 (National Center for Advancing Translational Sciences (NCATS), 2010).

Structures are written as SMILES. The campaign covered roughly 340,000 compounds. About 6,900 (2%) were called active. The list comes from a sample in which actives are over-represented; it also holds similar structures and randomly drawn compounds. Values without a mark were called inactive. No stated cut-off is given here; in the data, active means inhibition above about 30%; inactive means below that, where a call was filed.

Sequence of D(2) dopamine receptor (Homo sapiens) (P14416 whole entry, looked up): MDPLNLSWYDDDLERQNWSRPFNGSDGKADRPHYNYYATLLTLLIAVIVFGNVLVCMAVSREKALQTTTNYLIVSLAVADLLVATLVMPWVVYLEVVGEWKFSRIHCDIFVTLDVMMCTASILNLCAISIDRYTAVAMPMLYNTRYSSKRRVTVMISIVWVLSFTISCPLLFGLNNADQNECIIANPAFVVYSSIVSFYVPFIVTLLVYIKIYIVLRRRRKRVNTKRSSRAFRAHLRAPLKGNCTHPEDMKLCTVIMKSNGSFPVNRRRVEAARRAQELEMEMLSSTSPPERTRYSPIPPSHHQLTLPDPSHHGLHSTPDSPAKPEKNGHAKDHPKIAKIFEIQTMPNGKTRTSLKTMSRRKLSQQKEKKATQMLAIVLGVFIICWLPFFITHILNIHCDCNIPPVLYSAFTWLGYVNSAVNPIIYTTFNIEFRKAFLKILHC

The target in the assay is D(2) dopamine receptor (Homo sapiens) (UniProt P14416). The assay is described as follows: HTS Assay for Allosteric Antagonists of the Human D2 Dopamine Receptor: Primary Screen for Antagonists. Further: 0% is about no effect. Particulars: HEK293 TREx D2 cells, calcium flux, dopamine EC80; at 10 µM; active compounds read high. The essentials:
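Overnight-induced (tetracycline, 30 C) HEK293 T-REx cells carrying force-coupled D2 receive a no-wash calcium dye, then compound, then EC80 dopamine at 180 s; signals are read kinetically throughout.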
A general note: Calcium flux is commonly read through the fluorescence of an indicator in the cells.
For the molecule `OCCC1CN(Cc2cnc(-c3ccccc3)s2)CCN1CCc1ccccc1` (centres undefined), the inhibition was -6.7%.
The value for `O=C(OCc1nnc(-c2ccccc2)o1)c1cc(=O)[nH]c2ccccc12` was 6.34%.
In the case of `CN1CCN(CCNC(=O)Nc2ccc([N+](=O)[O-])cc2)CC1`, the inhibition was 11.3%.
The value for `COc1ccccc1-c1nn(Cc2ccccc2)cc1C(=O)N1CCN(c2ncccn2)CC1` was -14.3%; that for `Cc1csc(NC(=S)Nc2cccc(Cl)c2)n1` was 32.1% (active); that for `O=C(OCC(=O)N1CCCC1)c1ccc(Cl)nc1` was -5.57%.
The figure for `COc1ccc(-n2c(SCC(=O)NCc3ccco3)nnc2-c2c[nH]c3ccccc23)cc1` is -8.02%.
The figure for `COC(=O)c1ccc(NC(=O)C(C)N2C(=O)c3ccccc3C2=O)cc1` (centres undefined) is 4.17%.
Turning to `Cc1noc(C)c1C(=O)NCC1COc2ccccc2O1` (centres undefined), the inhibition is 42% (active).
Take `COc1ccccc1OCC(O)CN1CCOCC1` (centres undefined): the inhibition is 3.41%.
Take `COc1cccc(-n2c(SCC(=O)c3c[nH]c4ccccc34)nc3ccccc3c2=O)c1`: the inhibition was -2.99%.
The figure for `CCCn1nnnc1NCc1ccc(OC)cc1` is -21.1%.
On to `O=C(CSc1nnc(N2CCOCC2)n1-c1cccc(F)c1)N1CCN(c2ccccn2)CC1`, for which the inhibition was 4.3%.
The figure for `COCCn1c(C)cc(C(=O)COC(=O)CNC(=O)c2ccco2)c1C` is -8.05%; for `O=C(CN1CCN(S(=O)(=O)c2ccc(Cl)s2)CC1)N1CCCCC1` it is -11.9%; for `CC(C)COc1ccc(C(=O)OCC(=O)NCCC2=CCCCC2)cc1` it is 5.26%.
The figure for `CC(=O)Nc1ccc(NC(=O)CSc2nnc(C3CC3)n2-c2ccccc2)cc1` is 2.45%.
In the case of `O=S(=O)(NCCCN1CCOCC1)c1ccc(F)c(Cl)c1`, the inhibition was 26.5%.
As for `OC(COc1ccc2c(c1)CCC2)CN1CCN(c2cccc(Cl)c2)CC1` (centres undefined), the inhibition is 39.2% (active).
As to `CC(OC(=O)Cc1ccc(F)cc1)C(=O)N1CCc2ccccc21` (centres undefined), the inhibition was -8.93%.
The value for `O=C(CSCc1ccc(Cl)cc1)N1CCN(Cc2ccc3c(c2)OCO3)CC1` was 15.1%.
`CCCc1nnc(NC(=O)c2cc(OC)cc(OC)c2)s1`: the inhibition is -9.73%.
As for `O=C(CN1CCN(c2ccccc2)CC1)Nc1ccc(F)cc1`, the inhibition is 13.5%.
The value for `Cc1ccc(CN2CCN(c3ncccn3)CC2)c(C)c1` was 80% (active); that for `O=C(O)Cc1sc(-c2ccccc2)nc1-c1cccs1` was 3.67%; that for `CC(C)CCN1CCN(Cc2ccc(C(F)(F)F)cc2)CC1CCO` (centres undefined) was 14.1%.
The figure for `COC(=O)Cn1c(O)c(N=NC(=O)OC)c2ccccc21` is 11.2%; for `CC(C)[C@@H](NC(=O)OC(C)(C)C)C(=O)NCC1CCC(C(=O)N[C@@H](Cc2ccccc2)C(=O)O)CC1` (some centres undefined) it is 31.8% (active).
The value for `C=CCN1C(=O)c2ccc(C(=O)N3CCC(C(=O)OCC)CC3)cc2C1=O` was 2.03%.
`CCN(c1ccccc1)S(=O)(=O)c1cccc(C(=O)NCc2ccccc2CN2CCOCC2)c1`: the inhibition is -43%.
Take `O=C(COc1coc(CN2CCN(c3ccccc3)CC2)cc1=O)Nc1ccccc1F`: the inhibition was 16.7%.
The figure for `O=C(C(NS(=O)(=O)c1cccc2nsnc12)c1ccccc1)N1CCN(c2ccccc2)CC1` (centres undefined) is 1.2%.
As to `CCC(CC)C(=O)N1CCN(c2cccc(C)c2C)CC1`, the inhibition was -16.7%.
The value for `Nc1cc(N)nc(SCC(=O)Nc2cccc(S(=O)(=O)N3CCCCC3)c2)n1` was 3.49%; that for `O=C(CSc1ccccc1)Nc1cc(Cl)ccc1Oc1ccccc1` was 41.8% (active); that for `Cc1ccc(NC(=O)CCCNC(=O)c2ccc(Cl)cc2)cc1S(=O)(=O)N1CCCCC1` was 2.49%.
The figure for `COc1ccc(Cl)cc1NC(=O)CNc1ccccc1F` is 0.751%; for `O=C(CN1CCN(C/C=C/c2ccccc2)CC1)Nc1ccc(F)cc1F` it is 6.36%.
On to `COc1cc(C(=O)Nc2ncccc2C)ccc1OCC(=O)N1CCOCC1`, for which the inhibition is -21.1%.
Consider `CC(Oc1ccc(F)cc1)C(=O)Nc1cc(S(=O)(=O)N2CCOCC2)ccc1N1CCN(C)CC1` (centres undefined), for which the inhibition is -1.88%.
The value for `Cc1ccc(S(=O)(=O)N2[C@@H](c3cccc(Cl)c3)C(C(=O)O)=CC[C@H]2c2ccc(Cl)c(Cl)c2)cc1` was -1.92%; that for `Cc1ccc(S(=O)(=O)N2CCCCC2)cc1NC(=O)c1cccnc1` was 1.41%; that for `CSCCC(NC(=O)c1ccc(Cl)cc1Cl)C(=O)NNC(=O)c1csc(N2CCOCC2)n1` (centres undefined) was 33.7% (active).
On to `CC1CCN(C(=O)COC(=O)c2cc(=O)[nH]c3ccccc23)CC1`, for which the inhibition is -0.452%.
For `Cc1cccc(C(=O)OC(C)CN2CCCC2)c1` (centres undefined), the inhibition was -14%.
The value for `C/C(=N/Nc1nc(-c2ccccc2)c(CC(=O)O)s1)c1ccccc1` was -8.33%; that for `c1ccc(-c2cnc(CN3CCN(c4ccccc4)CC3)o2)cc1` was 77.7% (active).
With `COc1cccc(NC(=O)CN(C)C(=O)/C=C/c2cn(-c3ccccc3)nc2-c2cccs2)c1`, the inhibition is 12.4%.
As for `O=C(N/N=C/c1coc2ccccc2c1=O)c1cc2ccccc2o1`, the inhibition was -7.75%.
The figure for `CS(=O)(=O)c1ccc2nc(NC(=O)C3CCCCC3)sc2c1` is 30.6% (active); for `COc1ccc(Cl)cc1NC(=O)COc1ccc2c(c1)OCO2` it is 7.9%.
Turning to `O=C(CCCCn1c(=O)[nH]c2ccccc2c1=O)NCc1ccc2c(c1)OCO2`, the inhibition is -1.23%.
The figure for `COc1cc(CN2CCN(Cc3ccc(C)cc3)CC2)c([N+](=O)[O-])cc1OC` is 88.1% (active); for `CCN(C(=O)CSc1nc2ccccc2n1CC)C1CCS(=O)(=O)C1` (centres undefined) it is 8.24%; for `O=C(O[C@H]1[C@H](Cc2ccccc2)NS(=O)(=O)[C@H]2C[C@@H]3C=C[C@]12O3)c1ccc([N+](=O)[O-])cc1` it is 19.3%.
The figure for `CC1CC(C)CN(C(=O)COC(=O)c2ccc3ncsc3c2)C1` (centres undefined) is -13.9%; for `CCc1ccccc1NC(=S)N(CCN1CCCCCC1)Cc1ccco1` it is -0.524%.
For `COc1ccc(C(C)(C)C)cc1NC(=O)CCN1C(=O)C2CCCCC2C1=O` (centres undefined), the inhibition is 11.5%.
On to `Cc1onc(C(=O)NN)c1-c1csc(COc2ccccc2)n1`, for which the inhibition was 20.6%.
The value for `CN(C)CCOC(=O)C(c1ccccc1)C1(O)CCCC1` (centres undefined) was 58.6% (active); that for `CCCCN(CC(=O)Nc1cccc(S(=O)(=O)N2CCCC2)c1)Cc1nc2ccccc2c(=O)[nH]1` was -6.94%.
With `COc1ccc(C)cc1NC(=O)CCCN1C(=O)NC(C)(C)C1=O`, the inhibition is -9.24%.
The value for `COC(=O)C1CCN(C(=O)c2cc(=O)[nH]c3ccccc23)CC1` was 17.7%; that for `OCCC1CN(Cc2cccc(OC3CCCC3)c2)CCN1Cc1ccsc1` (centres undefined) was 65.5% (active).
The figure for `O=C(COc1ccccc1F)NC1CC1` is -13.9%; for `O=C(COC(=O)CNC(=O)C1CCCCC1)Nc1cccc(F)c1` it is -2.8%; for `CCN(CC(=O)Nc1ccccc1C(F)(F)F)C(=O)CSCc1c(C)noc1C` it is 1.97%.
Take `CC(=O)N1c2ccc(S(=O)(=O)N(C)CC(=O)N(C)Cc3ccccc3)cc2CC1C` (centres undefined): the inhibition was 36.2% (active).
The figure for `COc1ccc(NC(=O)CN(C)C(=O)c2cc(C3CC3)nn2-c2ccccc2)cc1` is 39.5% (active); for `CCOC(=O)[C@H]1[C@H]2COc3ccc(Cl)cc3[C@@H]2N2C(=O)c3cc(C)ccc3NC(=O)[C@@]12C` it is -4.21%; for `O=S(=O)(Nc1cc(Cl)ccc1N1CCOCC1)c1ccccc1Cl` it is -22.2%.
The figure for `Nc1ccc(C(=O)N2CCN(S(=O)(=O)c3ccc(Cl)cc3)CC2)cc1[N+](=O)[O-]` is 1.49%; for `CCOC(=O)c1nnn(-c2nonc2OC)c1-c1ccccc1` it is 1.66%; for `NC(=O)NC(=O)C(OC(=O)CCNS(=O)(=O)c1ccccc1)c1ccccc1` (centres undefined) it is 12.6%.
The figure for `CN(CC(=O)Nc1ccc(S(=O)(=O)N2CCCC2)cc1)Cc1ccc(Cl)c(Cl)c1` is -19.3%; for `COc1ccc(-c2nc(N)ncc2-c2ccc(Cl)cc2)c(O)c1` it is -27.1%.
Turning to `CC(C)(COC(=O)Nc1ccccc1)COC(=O)Nc1ccccc1`, the inhibition was -9.72%.
For the molecule `O=C(NCCC1CCCCN1S(=O)(=O)c1cccs1)C(=O)Nc1ccc(F)cc1F` (centres undefined), the inhibition is 7.7%.
For the molecule `COc1ccc(Nc2ncnc3sc(-c4ccccc4)cc23)c(OC)c1`, the inhibition is -16.4%.
The value for `Cn1c(=O)c(=O)n(C)c2cc(S(=O)(=O)NCCN3CCN(c4ccccc4F)CC3)ccc21` was 42.8% (active); that for `CCOC(=O)CN(Cc1ccc(OC)c(OC)c1)S(=O)(=O)c1ccc(OC)cc1` was -14%; that for `O=C(NNC(=S)NC1CCCCC1)c1ccccc1Cl` was -5.96%.
The figure for `CC(=O)c1ccc(S(=O)(=O)Nc2ccc(-c3ccc4nncn4n3)cc2)cc1` is 12.5%; for `CC(=O)c1sc(NC(=O)CCN2C(=O)C3CC=CCC3C2=O)nc1-c1ccccc1` (centres undefined) it is -8.46%.
In the case of `O=C(Oc1ccc(Br)cc1)c1cccnc1`, the inhibition was 38.5% (active).
In the case of `O=C(CN1C(=O)NC2(CCOc3ccccc32)C1=O)NCc1ccc(F)cc1` (centres undefined), the inhibition was 26.3%.
Take `CCC(C)[C@H]1COCCS(=O)(=O)N1Cc1ccc(C)cc1` (some centres undefined): the inhibition is 36.6% (active).
The value for `O=C(O)c1cc(S(=O)(=O)Nc2ccc3cn[nH]c3c2)ccc1Br` was -28.4%.
The figure for `CCC(=O)c1ccc(OCC(=O)Nc2ccc(N3CCCCC3)cc2)cc1` is 19%.
The value for `O=C(NCC1COc2ccccc2O1)C1(c2ccccc2)CCCC1` (centres undefined) was 2.24%; that for `CC1CCCC(NC(=O)c2cc(S(=O)(=O)N3CCCCC3)ccc2Cl)C1C` (centres undefined) was -4.83%; that for `Cc1cccc(OCC(O)Cn2c(=N)n(CCN3CCOCC3)c3ccccc32)c1` (centres undefined) was 31.7% (active).
`Cc1ccc(S(=O)(=O)NCCN2CCOCC2)cc1C`: the inhibition is -3.48%.
In the case of `O=C(c1ccc2c(c1)OCCO2)C1CCN(S(=O)(=O)c2cccc(F)c2)CC1`, the inhibition was 61.3% (active).
